Consider eight compounds from PubChem BioAssay (NCI).

This is part of a sample that, as a whole, favours compounds with a hit. Of some 83,000 tested, about 20% had one in any assay.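 Single-concentration screen, 48 h exposure, 96-well plates. Endpoint: percent growth. Below 10 = active.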 Values without a mark were called inactive. Activity calls are given as the source filed them.

Some test systems named below: NCI-H23 lung; NCI-H226 lung; NCI-H322M lung; HOP-62 NSCLC; NCI-H460 lung; HOP-92 NSCLC; NCI-H522 lung; A549/ATCC NSCLC; 786-0 renal; COLO 205 colon; DU-145 prostate; K-562 leukemia; MDA-MB-231 breast; RXF 393 renal; SF-268 CNS; SF-295 CNS; SF-539 CNS; M14 melanoma; MALME-3M melanoma; UACC-257 melanoma.
Holding throughout (test): NCI-60 one-dose screen, 48 h (100 = growth as untreated, 0 = no growth, -100 = all killed)
Holding throughout (conditions): 10 µM unless noted

`O=C1/C(=C\c2cccc(OCCCCCOc3ccc(Cl)cc3)c2)N=C2SCCCN12`: the growth in the test on NCI-H23 lung was 35%; in the test with NCI-H226 lung, 60.3%; in the test with NCI-H322M lung it was 101%; in the test on HOP-62 NSCLC, 71.1%; in the test with NCI-H460 lung, 60.7%; with HOP-92 NSCLC, 48.1%. In addition, the growth in the test on NCI-H522 lung is 32.6%; with A549/ATCC NSCLC, 45.5%; with 786-0 renal it was 72.6%; in the test with COLO 205 colon it was 60.1%; in the test with DU-145 prostate, 84%; in the test with K-562 leukemia, 41.7%. For the same compound, the growth was 54.2% in the test with MDA-MB-231 breast; 71.2% in the test with RXF 393 renal; 81.3% with SF-268 CNS; 43% in the test on SF-295 CNS; 77.4% with SF-539 CNS; 44.5% in the test with M14 melanoma.

`COc1ccc(-n2c(=O)c3ccccc3n(Cc3ccc(C(=O)NO)cc3)c2=O)cc1`: the growth in the test on NCI-H23 lung is -50.1% (active); in the test with NCI-H226 lung, 31.8%; in the test with NCI-H322M lung, 38.4%; in the test with HOP-62 NSCLC, 25.8%; with NCI-H460 lung, 36.4%; with HOP-92 NSCLC, 48.2%. In addition, the growth is -41.8% (active) with NCI-H522 lung; 38.6% in the test with A549/ATCC NSCLC; 56.5% with 786-0 renal; -50.1% (active) in the test on COLO 205 colon; 20.2% in the test with DU-145 prostate; 1.76% (active) in the test with K-562 leukemia. Moreover, the growth is 47.4% in the test with MDA-MB-231 breast; -41.6% (active) in the test on RXF 393 renal; 32.5% in the test with SF-268 CNS; 4.34% (active) with SF-295 CNS; -10.6% (active) with SF-539 CNS; -7.23% (active) in the test with M14 melanoma.

`Cc1cccc(Cl)c1NC(=O)c1cnc(Nc2cc(N3CCOCC3)cc(N3CCOCC3)c2)s1`: the growth is 73.8% in the test on NCI-H23 lung; 68.6% with NCI-H226 lung; -10.4% (active) in the test with NCI-H322M lung; 4.81% (active) in the test on HOP-62 NSCLC; 51.2% in the test with NCI-H460 lung; -42.1% (active) in the test with HOP-92 NSCLC. The growth in the test on NCI-H522 lung is -9.13% (active); in the test with 786-0 renal it was 17.1%; with COLO 205 colon, -4.18% (active); in the test on DU-145 prostate, 3.54% (active); with K-562 leukemia, 5.18% (active); in the test on MALME-3M melanoma, 61.3%. Further, the growth with MDA-MB-231 breast is 20.5%; in the test with RXF 393 renal it was -30% (active); with SF-268 CNS it was 34%; with SF-295 CNS, 34%; in the test with SF-539 CNS, 6.88% (active); in the test on UACC-257 melanoma, 64.3%. The growth in the test with M14 melanoma was 35.9%.

In the case of `C[C@@H](NC(=O)c1ncnc(N)c1Cl)c1ncc(C(=O)Nc2cc(C(F)(F)F)c(Cl)cn2)s1`, the growth in the test with NCI-H23 lung was 59.8%; in the test on NCI-H226 lung, 78.6%; with NCI-H322M lung, 80.9%; in the test with HOP-62 NSCLC it was 63.1%; in the test with NCI-H460 lung, 71.6%; with HOP-92 NSCLC it was 64.1%. The growth in the test on NCI-H522 lung was 46%; with 786-0 renal, 110%; in the test on COLO 205 colon, 13.2%; with DU-145 prostate it was 94.9%; with K-562 leukemia, 11.5%; in the test with MALME-3M melanoma it was 3.24% (active). For the same compound, the growth was 39% in the test on MDA-MB-231 breast; 106% in the test on RXF 393 renal; 93% in the test on SF-268 CNS; 90.2% with SF-295 CNS; 86.4% in the test on SF-539 CNS; -13.9% (active) with UACC-257 melanoma. Also, the growth in the test on M14 melanoma is 15%.

Turning to `O=CC(OC(=O)c1ccccc1)C(OC(=O)c1ccccc1)C(COC(c1ccccc1)(c1ccccc1)c1ccccc1)OC(=O)c1ccccc1` (stereo not drawn), the growth was 51.3% with NCI-H23 lung; 76.4% in the test on NCI-H226 lung; 97.1% in the test on NCI-H322M lung; 99.8% with HOP-62 NSCLC; 89.2% with NCI-H460 lung; -54.6% (active) in the test on HOP-92 NSCLC. For the same compound, the growth with NCI-H522 lung was 40.4%; in the test with A549/ATCC NSCLC, 97.5%; in the test on COLO 205 colon it was 57.2%; in the test with DU-145 prostate, 86%; with MALME-3M melanoma, 67.9%; in the test on MDA-MB-231 breast, 48.4%. Further, the growth was 38.5% in the test with SF-268 CNS, 93.5% with SF-295 CNS, 76.5% in the test on SF-539 CNS and 53.4% with M14 melanoma.

Regarding `O=C(Nc1ccc(C2=NCCCN2)cc1)c1ccc(C(=O)Nc2ccc(C3=NCCCN3)cc2)nc1`, the growth was 102% in the test with NCI-H23 lung; 101% in the test with NCI-H226 lung; 111% with NCI-H322M lung; 97.2% in the test on HOP-62 NSCLC; 107% in the test on NCI-H460 lung; 131% with HOP-92 NSCLC. In addition, the growth is 96.1% in the test on NCI-H522 lung; 141% in the test with A549/ATCC NSCLC; 96.6% in the test on 786-0 renal; 125% in the test with COLO 205 colon; 122% with DU-145 prostate; 117% in the test on MALME-3M melanoma. For the same compound, the growth with MDA-MB-231 breast was 104%; in the test on SF-268 CNS, 106%; in the test with SF-295 CNS, 110%; with SF-539 CNS, 104%; with M14 melanoma it was 102%.

On to `CCCC(=O)OCC1OC(n2cnc3c(=S)nc[nH]c32)C(OC(=O)CCC)C1OC(=O)CCC` (stereo not drawn), for which the growth with NCI-H23 lung was 29.4%; in the test on NCI-H226 lung, 32.5%; with NCI-H322M lung, 35.4%; with HOP-62 NSCLC, 24.1%; with NCI-H460 lung, 54.9%; with HOP-92 NSCLC it was 17.9%. Besides, the growth was -12.7% (active) with NCI-H522 lung; 83.9% in the test with A549/ATCC NSCLC; 22.3% with 786-0 renal; 67.3% in the test on COLO 205 colon; 42.1% in the test with DU-145 prostate; 51.8% in the test on MALME-3M melanoma. The growth is 45.2% with MDA-MB-231 breast; 52.5% in the test with SF-268 CNS; 36.8% in the test with SF-295 CNS; 22.1% in the test with SF-539 CNS; 13% in the test with M14 melanoma.

In the case of `Nc1ncnc2c1c(-c1cccc(OCc3ccccc3)c1)cn2C1CC(CN2CCC2)C1` (stereo not drawn), the growth was 33.6% with NCI-H23 lung; 40.1% with NCI-H226 lung; 42.9% in the test on NCI-H322M lung; -29.5% (active) with HOP-62 NSCLC; 21.9% with NCI-H460 lung; -21% (active) with HOP-92 NSCLC. Besides, the growth with NCI-H522 lung is -23.6% (active); with 786-0 renal it was -70.4% (active); in the test on COLO 205 colon it was -66.7% (active); in the test on DU-145 prostate, 44.5%; in the test with K-562 leukemia, -45.7% (active); with MALME-3M melanoma, -79.7% (active). The growth with MDA-MB-231 breast is 3.88% (active); in the test with RXF 393 renal, -16.4% (active); in the test with SF-268 CNS it was 17.3%; in the test on SF-295 CNS, -47.3% (active); in the test on SF-539 CNS, -84.4% (active); with UACC-257 melanoma it was -79.4% (active). Moreover, in the test with M14 melanoma, the growth is -78.1% (active).
